Max response data for 97 molecules are collected here from PubChem BioAssay AID2314 (National Center for Advancing Translational Sciences (NCATS), 2010).

“And” between values parts separate entries of the source, which are not always exact repeats. Identical values can stand only once. Among all 300,000 compounds or so, about 37,000 (12%) were called active. This excerpt belongs to a sample that is enriched for actives. Unmarked numbers belong to inactive results. No stated cut-off is given here; in the data, active means max response mostly above about 13% (no sharp cut-off); inactive means mostly below about 14%.

A short description of this assay: Cycloheximide Counterscreen for Small Molecule Inhibitors of Shiga Toxin. Further: read at 38.3 µM for the half of the compounds with a filed dose; 0% is about no effect. The note with it: cell reporter, cycloheximide protein synthesis inhibition counterscreen; active compounds read high. In general terms: The purpose of a counterscreen is to sort out artefacts and off-target activity.
Turning to `O=[N+]([O-])c1cccc(Nc2c3ccccc3nc3ccccc23)c1`, the max response was 4.55%.
The same measure for `COc1cc(OC)c2ccc(=O)oc2c1C(CCN1CCN(c2ccccc2)CC1)c1ccc2c(c1)OCO2` (configuration not stated): 1.12% and 1.78%.
On to `Nc1ncc(CN2CCCC(C(=O)Nc3ccc(-c4ccco4)cc3)C2)cn1` (configuration not stated), for which the max response was -1.66%.
The same measure for `O=C(Cc1c[nH]c2ccccc12)N/N=C/c1cccc(F)c1`: 11.5%; for `COc1ccc(-c2noc(CCCC(=O)NC3CCCC3)n2)cc1OC`: 3.35%; for `COc1ccc(N2CCN(CCNC(=O)Nc3cc(Cl)ccc3Cl)CC2)cc1`: -4.73%.
Consider `CCS(=O)(=O)Nc1ccc(C(=O)NCCSc2ccccc2)cc1`, for which the max response was 30% (active).
Turning to `COc1ccc(NC(=O)C(Br)C(C)C)cc1` (configuration not stated), the max response is 10.3%.
The same measure for `COc1ccccc1C(=O)Nc1ccnn1C1CCN(Cc2cnn(C)c2)CC1`: 0.446%; for `CN(C)C(=O)Oc1ccc2c(c1)O/C(=C\c1ccccc1)C2=O`: 44.1% (active).
Turning to `Cc1ccc(C2CC2C(=O)NN)cc1` (configuration not stated), the max response is 4.7%.
As to `S=c1nc(C23CC4CC(CC(C4)C2)C3)nc2sccn12`, the max response was 1.25%.
Consider `Cc1cccc(NC(=O)CCN2CC(C)CC(C)C2)c1` (configuration not stated), for which the max response was -2.06%.
The same measure for `COc1ccc([N+](=O)[O-])cc1NC(=O)c1ccc(N(Cc2ccccc2C)S(C)(=O)=O)cc1`: -0.93%; for `COc1cc(-c2nnn(CC(=O)NCc3ccccc3)n2)cc(OC)c1OC`: -0.552%.
Take `O=C(CSc1nc(C2CC2)nc2ccccc12)Nc1ccc2c(c1)OCCO2`: the max response is 1.1%.
As for `O=C(O)c1[nH]c2ccccc2c1C(c1cccc(O)c1)c1c(C(=O)O)[nH]c2ccccc12`, the max response is -0.808%.
On to `O=C(c1cc(COc2ccc(F)cc2F)on1)N1CCOCC1`, for which the max response is 47% (active).
For `O=C(NCC1CCCO1)c1cc2c([nH]c3ccccc32)c(-c2ccc(F)cc2)n1` (configuration not stated), the max response was -1.44%.
As for `CN(CC1CCCN(CCc2cccc(C(F)(F)F)c2)C1)C(=O)c1ccc2nc[nH]c2c1` (configuration not stated), the max response is 7.92%.
The same measure for `O=C(CC12CC3CC(CC(C3)C1)C2)Nc1ccc2c(c1)COC2=O`: -2.75%; for `COC(=O)c1cc(NC(=O)c2cc(C(C)(C)C)nn2Cc2cccc(C)c2)ccc1N1CCOCC1`: -3.1%.
With `Cc1ccc(C(=O)N/C(=C/c2cccs2)C(=O)NCC2CCCO2)cc1` (configuration not stated), the max response is -3.91%.
With `CC(=O)c1cccc(NC(=O)c2ccncc2)c1`, the max response is 7.01%.
The same measure for `Clc1ccc(N/N=C/c2cccs2)nn1`: 22.2% (active); for `C/C(=N/NC(=O)c1ccncc1)c1ccc2c(c1)OCO2`: 0.639%.
Regarding `COc1ccccc1CN1CC(C(=O)NCCc2cn[nH]c2)CCC1=O` (configuration not stated), the max response is 12.3% (active).
Take `O=C(N/N=C\c1cccc(Br)c1)c1ccccc1-n1cccc1`: the max response was 1.75%.
The same measure for `Cc1nn(-c2ccccc2)c(C)c1/C=C/C(=O)OC(C)C(N)=O` (configuration not stated): 18.6% (active); for `CCOC(=O)c1ccccc1NC(=O)CSc1nc2ccccc2c(=O)[nH]1`: -3.39%; for `CCC(CC)NC(=O)/C=C/c1cccc([N+](=O)[O-])c1`: -4.49%.
For the molecule `Cc1cc2oc(=O)cc(CN3CCN(S(=O)(=O)c4cccs4)CC3)c2cc1C(C)C`, the max response is -2.14%.
The same measure for `CCN(C(=O)CSc1ncn[nH]1)c1cccc2ccccc12`: 4.43%; for `COc1cc(C(=O)NNC(=O)c2ccc(S(=O)(=O)N3CCCCC3)cc2)cc(OC)c1OC`: -1.13%.
Turning to `Cc1cccnc1NC(=O)Cn1c(=O)oc2ccccc21`, the max response is -0.475%.
The same measure for `CCc1nnc(NC(=O)CCN(c2ccc(C)cc2)S(=O)(=O)c2ccccc2)s1`: -1.73%; for `COc1cc(/C=N/NC(=O)Nc2ccccc2)ccc1OCCOc1ccccc1C`: -1.6%.
For the molecule `Cc1cccc(-c2nc(CS(=O)CC(=O)NC(C)CCc3ccccc3)c(C)o2)c1` (configuration not stated), the max response is -0.794%.
The same measure for `O=C(Cc1ccccc1)Nc1c(Cl)ccc2nsnc12`: -0.56%.
The same measure for `CC/C(=N\NC(=O)c1c(C)nc2ccccn12)c1ccc(Cl)cc1`: 6.12%; for `CC1(c2ccc3ccccc3c2)NC(=O)N(CC(N)=O)C1=O` (configuration not stated): -1.55%; for `Cc1cccc(-c2nc3ccc(C(=O)NCCN4CCN(C)CC4)cc3nc2-c2cccc(C)c2)c1`: -13.3%.
On to `CCOc1ccc(C2NC(=S)NC3=C2CCc2ccccc23)cc1` (configuration not stated), for which the max response is 54.2% (active).
As for `CC(C)c1ccc(Nc2nnc(SCC(=O)c3nnc(-c4ccccc4)o3)s2)cc1`, the max response was 23.6% (active).
The same measure for `CCOC(=O)Cn1c(=O)sc2cccc(Cl)c21`: -1.55%.
The same measure for `CCC(NC(=O)c1ccccc1NC(=O)c1ccccc1)C(=O)NNC(=O)CSc1nc2ccccc2o1` (configuration not stated): 16.5% (active); for `O=C1CSC(=S)N1c1ccc(O)cc1`: 0.99%; for `Cc1cccc(NC(=O)c2ccc3c(=O)n(CC4CCCO4)c(=S)[nH]c3c2)c1` (configuration not stated): 10.1%.
As for `CNC(=O)C(=O)N/N=C/c1ccccn1`, the max response was 6.76%.
The same measure for `CN(C)C(=S)Nc1ccc(Br)cc1Cl`: -1.09%.
On to `O=C1NC(=O)C2C1C(c1ccc([N+](=O)[O-])cc1)=NN2Cc1ccccc1` (configuration not stated), for which the max response is -2.84%.
Consider `CN(Cc1ccccc1)C(=O)C(=O)c1cn(CC(=O)N2CCCC2)c2ccccc12`, for which the max response was -3.43%.
The same measure for `COc1ccc(OCc2cc(C(=O)NCC3(C)COC3)no2)c(Cl)c1`: 40.1% (active).
The same measure for `Cc1c(NC(=O)CCCOc2ccccc2)cccc1[N+](=O)[O-]`: 6.53%.
Turning to `O=C(NCc1ccccc1)C1=C[C@H](C2CC2)C[C@H](OCc2ccc(CO)cc2)O1`, the max response is -2.61%.
Consider `COc1cc(C(=O)N2CCOCC2)cc(OC)c1OC`, for which the max response is -5.91%.
With `CSCCC(NS(=O)(=O)c1ccc(C)cc1)C(=O)N1CCCC1` (configuration not stated), the max response is -0.967%.
As to `CCN(CC)S(=O)(=O)c1ccc(N2CCCC2)c(NS(=O)(=O)c2cccs2)c1`, the max response is -6.15%.
As to `Cc1nnc(NC(=O)/C=C/c2ccco2)s1`, the max response was 25.7% (active).
For the molecule `COc1ccc(-c2csc(-c3cccs3)n2)cc1OC`, the max response was 59.6% (active).
The same measure for `CCCn1c(C)cc(C(=O)COC(=O)c2c(C)nn(-c3ccccc3)c2C)c1C`: 32.3% (active); for `COc1ccc(NC(=O)C(NC(C)=O)C(=O)NCc2ccccc2Cl)cc1` (configuration not stated): 1.56%; for `CC(=O)Nc1sc2c(c1C(c1cccc(F)c1)N1CCN(CCO)CC1)CCCC2` (configuration not stated): -2.8%.
The same measure for `OCCC1CN(Cc2ccc(Oc3ncccn3)cc2)CCN1CCc1ccccc1` (configuration not stated): 14.5% (active); for `CCOC(=O)/C(=N\Nc1cc(Cl)ccc1Cl)N1CCN(C)CC1`: -1.84%.
The same measure for `Cc1ccc(S(=O)(=O)N(Cc2ccccc2)c2ccccn2)cc1[N+](=O)[O-]`: 2.38%.
In the case of `CCn1c2ccc(F)cc2c2nnc(SCCN3CCOCC3)nc21`, the max response is 8.52%.
The same measure for `Cc1cc(C)c(C#N)c(SCC(=O)Nc2ccccc2)n1`: 14% (active).
The same measure for `N#C/C(=C\c1ccc(N2CCOCC2)o1)C(=O)N1CCOCC1`: 1.71%; for `Cc1cc(Nc2cccc(C)c2C)n2ncnc2n1`: -1.07%.
The same measure for `CC(=O)N1CCOc2ccc(S(=O)(=O)N3CCC(C(=O)Nc4ccccc4F)CC3)cc21`: -0.955%.
Turning to `Clc1ccc(Cc2nnc(-c3cccs3)o2)cc1`, the max response is 32.7% (active).
As to `NC(=O)c1ccc(Nc2ccc3nonc3c2[N+](=O)[O-])cc1`, the max response is 6%.
The same measure for `O=c1cc(-c2ccc(O)cc2)oc2c(-c3cc(-c4cc(=O)c5c(O)cc(O)cc5o4)ccc3O)c(O)ccc12`: -11.1%; for `C/C(=N\NC(=O)CNC(=O)C(c1ccccc1)c1ccccc1)c1ccc(C)cc1`: -6.41%.
As to `Cc1cccc(OCc2ccc(C(=O)Nc3ccc(F)cc3)cc2)c1`, the max response is -3.2%.
For `O=C(Nc1nnc(-c2ccc(F)cc2)s1)c1c(F)cccc1Cl`, the max response was -1.16%.
The same measure for `Cc1n[nH]c(=O)nc1N/N=C/c1cccs1`: 25.7% (active); for `Cc1ccc(NC(=O)c2sccc2C)cc1[N+](=O)[O-]`: 54.5% (active); for `CC1CN(C(=S)Nc2ccc(S(N)(=O)=O)cc2)CC(C)O1` (configuration not stated): -1.03%.
`O=C(CSCc1ccc([N+](=O)[O-])cc1)Nc1cccc(C(=O)Nc2ccccc2C(=O)O)c1`: the max response was -3.69%.
`Cc1cc(Cl)c2oc(C(=O)N(C)C(C)c3ccccn3)c(C)c2c1` (configuration not stated): the max response was 28.7% (active).
The same measure for `COc1ccc(NC(=S)NCC2CCN(c3ccc(OC)cc3)C2)cc1` (configuration not stated): 1.9%.
Turning to `COc1ccc(N(CC(=O)N2CCCCCC2)S(=O)(=O)c2ccccc2)cc1`, the max response was 4.89%.
The same measure for `Cc1ccccc1N1CCN(C2CCCN(C(=O)c3ocnc3C)C2)CC1` (configuration not stated): 1.48%; for `Cc1ccc(C)c(NS(=O)(=O)c2cc(Br)cnc2N)c1`: -1.97%; for `CCN(C(=O)Cc1c(C(=O)O)n(CC)c2ccccc12)c1ccccc1C`: -1.37%.
The same measure for `O=C(NC1CCCC1)C(c1c(F)cccc1Cl)N(C(=O)c1csnn1)C1CC1` (configuration not stated): -1.83%; for `COCc1cc(C(C)=O)ccc1OC`: -7.85%.
The same measure for `C/C(=C\C(=O)c1cccnc1)Nc1ccc(C)c(C)c1`: 29% (active).
In the case of `O=C(NNS(=O)(=O)c1ccccc1C(F)(F)F)c1cc2ncc(C(F)(F)F)cc2s1`, the max response is -2.52%.
In the case of `O=C(Cc1ccc([N+](=O)[O-])cc1)Nc1ccc(C(=O)N2CCOCC2)cc1`, the max response is -1.78%.
For the molecule `Cc1cc(OCCCCOc2ccc(C#N)cc2)ccc1[N+](=O)[O-]`, the max response is -6.16%.
The same measure for `COc1ccc(N=Nc2c(-c3ccc(OC)cc3)[nH]oc2=O)cc1`: -1.85%.
The same measure for `CN(C)c1ccc(CNC(=O)CN2C(=O)COc3ccc(S(=O)(=O)N4CCCC4)cc32)cc1`: 9.54%.
Take `COc1ccc(C(C)NC(=O)C23CC4CC(CC(C4)C2)C3)cc1` (configuration not stated): the max response was -0.477%.
The same measure for `Cn1c(CO)cnc1SCc1ccccc1`: 21.1% (active).
